Records with an inconclusive call do not appear. Entries that show only a call come without a potency. The source made the active and inactive calls. Calls come from the whole dose curve; as a rule, active = well fitted cell-killing curve with a large enough effect in the repeat runs; inconclusive = weak or mixed curves, or effect the other way; inactive = flat fitted curve, though single readings scatter.

The nature of experiment [1]: cAMP Responsive Elements (CRE) small molecule antagonists, cell-based qHTS assay: qHTS cell viability counter screen (AID 2060913). Note: nearly all actives have a fitted effect of over 40% in size. An outline of the steps:
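HEK293T CRE-bla, 2,000 cells/well, 18 h preincubation; cpd in DMSO + NKH477 0.25 uM final, 3 h 37 C/5% CO2; LiveBLAzer 2 h RT, then CellTiter-Glo 30 min RT, luminescence.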
On the technique in general: In qHTS, concentration-response curves come from the screen itself.

The nature of experiment [2]: cAMP Responsive Elements (CRE) small molecule agonists, cell-based qHTS assay: qHTS cell viability counter screen (AID 2060914).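 Note: viability read after 3 h of compound exposure; nearly all actives have a fitted effect of over 50% in size.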 The procedure, abridged: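 CRE-bla HEK 293T cells, plated 18 h at 37 °C, were exposed to compounds for 3 h at 37 °C/5% CO2. Viability was then measured in the same wells by CellTiter-Glo luminescence after 30 min at room temperature.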

As for `CCCCOC(=O)c1ccccc1C(=O)OCc1ccccc1`, the Potency entry in experiment [1] and in experiment [2] was “inactive” each time.

Regarding `COP(=S)(OC)Oc1ccc(S(=O)(=O)N(C)C)cc1`, the Potency entry in experiment [1] and in experiment [2] was “inactive” each time.

Turning to `CNC(C)Cc1ccccc1OC` (stereo not given), the Potency result in experiment [1] and in experiment [2] was “inactive” each time.

In the case of `Clc1ccccc1Cl`, the Potency result in experiment [1] and in experiment [2] was “inactive” throughout.

For the compound `CCCCC(C#N)(Cn1cncn1)c1ccc(Cl)cc1` (stereo not given), the Potency result in experiment [1] and in experiment [2] was “inactive” throughout.

As to `CCOP(=S)(OCC)Oc1cc(C)nc(N(CC)CC)n1`, the Potency entry in experiment [1] and in experiment [2] was “inactive” each time.

For `CCS(=O)(=O)C(C)(C)S(=O)(=O)CC`, the Potency entry in experiment [1] and in experiment [2] was “inactive” throughout.

As for `N#CCCCl`, the Potency entry in experiment [1] and in experiment [2] was “inactive” throughout.

Consider `O=[N+]([O-])c1cccc(CCl)c1`, for which the Potency entry in experiment [1] and in experiment [2] was “inactive” each time.

With `Clc1ccc(CSC(Cn2ccnc2)c2ccc(Cl)cc2Cl)cc1` (stereo not given), the Potency entry in experiment [1] and in experiment [2] was “inactive” in each case.

As for `C[C@]12CC[C@H](O)CC1=CC[C@@H]1[C@@H]2CC[C@]2(C)C(=O)CC[C@@H]12`, the Potency entry in experiment [1] and in experiment [2] was “inactive” each time.

As to `O=S(=O)(O)F`, the Potency result in experiment [1] and in experiment [2] was “inactive” in each case.

With `C[C@H]1O[C@H](OC2[C@@H](O)[C@@H](O)C(O)[C@H](O)[C@H]2O)[C@@H](N)C[C@@H]1N=C(N)C(=O)O` (stereo not given in full), the Potency entry in experiment [1] and in experiment [2] was “inactive” in each case.

Turning to `CN(C)c1ccc(N=O)cc1`, the Potency result in experiment [1] and in experiment [2] was “inactive” in each case.

For the compound `CCN(CC)Cc1nccn1-c1ccc([N+](=O)[O-])cc1C(=O)c1ccccc1Cl`, the Potency result in experiment [1] and in experiment [2] was “inactive” each time.

Consider `CC(C)N(C(=O)SCC(Cl)=C(Cl)Cl)C(C)C`, for which the Potency entry in experiment [1] and in experiment [2] was “inactive” each time.

Turning to `N#CC(Br)Br`, the Potency entry in experiment [1] and in experiment [2] was “inactive” throughout.

Take `O=C(Cl)/C=C/C(=O)Cl`: the Potency entry in experiment [1] and in experiment [2] was “inactive” throughout.

In the case of `C=CCN=C=S`, the Potency entry in experiment [1] and in experiment [2] was “inactive” throughout.

`O=C(O)COc1nc(Cl)c(Cl)cc1Cl`: the Potency result in experiment [1] and in experiment [2] was “inactive” in each case.

As to `C#C[C@]1(O)CC[C@H]2[C@@H]3CCC4=CC(=O)CC[C@]4(C)[C@H]3CC[C@@]21C`, the Potency entry in experiment [1] and in experiment [2] was “inactive” each time.

For the compound `COc1ccc(OC)c(CC(C)N)c1` (stereo not given), the Potency result in experiment [1] and in experiment [2] was “inactive” each time.

As for `CS/C(C)=N/OC(=O)N(C)SN(C)C(=O)O/N=C(\C)SC`, the Potency entry in experiment [1] and in experiment [2] was “inactive” each time.

On to `CC(=O)[C@H]1CC[C@H]2[C@@H]3CC[C@H]4C[C@H](O)CC[C@]4(C)[C@H]3C(=O)C[C@]12C`, for which the Potency result in experiment [1] and in experiment [2] was “inactive” throughout.

Turning to `CC(C)[C@@H](C(=O)O[C@@H](C#N)c1cccc(Oc2ccccc2)c1)c1ccc(Cl)cc1`, the Potency entry in experiment [1] and in experiment [2] was “inactive” each time.

Take `ClC(Cl)Br`: the Potency entry in experiment [1] and in experiment [2] was “inactive” each time.

Take `Cc1ncc2n1-c1ccc(Cl)cc1C(c1ccccc1F)=NC2`: the Potency entry in experiment [1] and in experiment [2] was “inactive” each time.

With `Cc1cc(-c2ccc(N)c(C)c2)ccc1N`, the Potency result in experiment [1] and in experiment [2] was “inactive” throughout.

On to `CC(Cc1ccc(O)cc1)NCC(O)c1cc(O)cc(O)c1` (stereo not given), for which the Potency entry in experiment [1] and in experiment [2] was “inactive” each time.

`CCC(=O)Nc1ccc(Cl)c(Cl)c1`: the Potency result in experiment [1] and in experiment [2] was “inactive” in each case.

On to `Clc1ccc(C(c2ccc(Cl)cc2)C(Cl)(Cl)Cl)cc1`, for which the Potency entry in experiment [1] and in experiment [2] was “inactive” each time.

Turning to `O=S(=O)(Cl)c1ccccc1`, the Potency entry in experiment [1] and in experiment [2] was “inactive” each time.

Consider `CC(C)c1ccc(O)cc1`, for which the Potency entry in experiment [1] and in experiment [2] was “inactive” each time.

Consider `CN(C1CCCCC1)C1CCCCC1`, for which the Potency result in experiment [1] and in experiment [2] was “inactive” in each case.

Turning to `[C-]1=CC=CC1.[Cl][Zr+2][Cl].c1cc[cH-]c1`, the Potency entry in experiment [1] and in experiment [2] was “inactive” throughout.

With `CN(C)[C@@H]1C(=O)C(C(N)=O)=C(O)[C@@]2(O)C(=O)C3=C(O)c4c(O)cccc4[C@@](C)(O)[C@H]3[C@H](O)[C@@H]12`, the Potency result in experiment [1] and in experiment [2] was “inactive” throughout.

As to `CCOP(=O)(OCC)Oc1ccc([N+](=O)[O-])cc1`, the Potency entry in experiment [1] and in experiment [2] was “inactive” in each case.

In the case of `O=[N+]([O-])C(Br)Br`, the Potency entry in experiment [1] and in experiment [2] was “inactive” throughout.

Consider `CS(=O)(=O)c1ccc(C(=O)C2C(=O)CCCC2=O)c(Cl)c1COCC(F)(F)F`, for which the Potency result in experiment [1] and in experiment [2] was “inactive” in each case.

Turning to `C=C(C)CN(CC)c1c([N+](=O)[O-])cc(C(F)(F)F)cc1[N+](=O)[O-]`, the Potency entry in experiment [1] and in experiment [2] was “inactive” each time.

As to `ClCBr`, the Potency entry in experiment [1] and in experiment [2] was “inactive” throughout.

Turning to `O=c1n(Cl)c(=O)n(Cl)c(=O)n1Cl`, the Potency result in experiment [1] and in experiment [2] was “inactive” in each case.

As for `O=C(NC(=O)c1c(F)cccc1F)Nc1cc(Cl)c(F)c(Cl)c1F`, the Potency result in experiment [1] and in experiment [2] was “inactive” in each case.

`CC1C(=O)C[C@]2(C(C)C)C[C@H]12` (stereo not given in full): the Potency result in experiment [1] and in experiment [2] was “inactive” each time.

Regarding `NC(=S)c1c(Cl)cccc1Cl`, the Potency entry in experiment [1] and in experiment [2] was “inactive” throughout.

With `Cc1ncc(CNC(=O)N(CCCl)N=O)c(N)n1`, the Potency result in experiment [1] and in experiment [2] was “inactive” each time.

As to `Cc1coc2c1CCC(C)C2` (stereo not given), the Potency result in experiment [1] and in experiment [2] was “inactive” each time.

Take `C=C(Cl)CSC(=S)N(CC)CC`: the Potency result in experiment [1] and in experiment [2] was “inactive” each time.

`Fc1ccc(C2(Cn3cncn3)OC2c2ccccc2Cl)cc1` (stereo not given): the Potency result in experiment [1] and in experiment [2] was “inactive” each time.

Turning to `O=S(=O)(O)C(F)(F)C(F)(F)C(F)(F)C(F)(F)C(F)(F)C(F)(F)F`, the Potency result in experiment [1] and in experiment [2] was “inactive” in each case.

Values taken from PubChem BioAssay (Tox21).
